# Measured values reported in the supplement of paper PMC10849652.
# Of roughly 7,900 targets only a part is listed; those with a hit were picked by preference. About 0.6% of all pairs of compound and target were hits.
# Compound: O=C(CCCCCCC(=O)Nc1ccccc1)NO [vorinostat]
# Assay: log2 fold change, soluble protein after heating vs DMSO (PISA); higher = thermal stabilisation; K562 cells, 10 uM, 30 min; active = over 0.2 and 3.5 SD of the protein, either way, in both replicates (recomputed)
# How it was run: (§1)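 K562 cells at 2×10^6 cells/mL were treated for 30 min with 10 μM compound, and aliquots were heated for 3 min over 48°C-58°C before pooling. Extraction used PBS with 0.5% NP-40 at 4°C, and soluble protein was the supernatant after 21,000xg for 90 min, measured by TMTpro 16plex LC-MS/MS with channel sums equalised. Thermal stability values, relative to control samples and from duplicates, are log2 fold changes.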
# UniProt Q9BWU1, sequence (Q9BWU1 whole entry, looked up): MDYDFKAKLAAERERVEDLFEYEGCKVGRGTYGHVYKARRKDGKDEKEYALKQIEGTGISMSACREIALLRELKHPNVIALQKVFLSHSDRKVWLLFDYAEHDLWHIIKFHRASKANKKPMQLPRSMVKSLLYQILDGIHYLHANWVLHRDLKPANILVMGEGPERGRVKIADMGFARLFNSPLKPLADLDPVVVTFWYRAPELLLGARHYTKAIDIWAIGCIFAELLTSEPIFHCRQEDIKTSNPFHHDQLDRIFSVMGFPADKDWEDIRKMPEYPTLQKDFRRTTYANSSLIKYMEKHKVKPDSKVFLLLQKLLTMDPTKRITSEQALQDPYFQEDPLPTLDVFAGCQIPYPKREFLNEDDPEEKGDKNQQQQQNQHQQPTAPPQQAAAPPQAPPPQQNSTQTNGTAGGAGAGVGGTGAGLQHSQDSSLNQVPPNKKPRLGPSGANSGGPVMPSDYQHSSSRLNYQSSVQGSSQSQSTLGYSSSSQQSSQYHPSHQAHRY
# UniProt P35790, sequence (P35790 whole entry, looked up): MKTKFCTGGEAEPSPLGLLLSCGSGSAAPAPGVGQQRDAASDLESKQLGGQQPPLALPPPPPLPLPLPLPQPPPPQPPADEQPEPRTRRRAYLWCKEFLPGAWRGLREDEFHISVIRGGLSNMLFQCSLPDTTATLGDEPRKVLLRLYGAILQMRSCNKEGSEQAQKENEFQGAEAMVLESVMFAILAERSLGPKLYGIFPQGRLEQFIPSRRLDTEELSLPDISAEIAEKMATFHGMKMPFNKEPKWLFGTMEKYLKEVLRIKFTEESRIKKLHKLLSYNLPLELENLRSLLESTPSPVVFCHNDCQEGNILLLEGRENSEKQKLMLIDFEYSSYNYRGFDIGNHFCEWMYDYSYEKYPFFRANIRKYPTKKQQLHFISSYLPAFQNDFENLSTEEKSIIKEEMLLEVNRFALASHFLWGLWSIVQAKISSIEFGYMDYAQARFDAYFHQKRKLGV
# UniProt P42574, sequence (P42574 whole entry, looked up): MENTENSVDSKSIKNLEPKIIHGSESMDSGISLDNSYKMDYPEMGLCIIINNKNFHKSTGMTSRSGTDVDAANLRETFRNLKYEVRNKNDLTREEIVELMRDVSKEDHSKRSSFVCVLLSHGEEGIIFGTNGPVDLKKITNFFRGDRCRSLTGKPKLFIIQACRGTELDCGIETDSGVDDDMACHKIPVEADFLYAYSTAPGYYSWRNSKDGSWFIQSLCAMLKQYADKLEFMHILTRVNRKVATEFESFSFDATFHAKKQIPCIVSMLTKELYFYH
# UniProt P61024, sequence (P61024 whole entry, looked up): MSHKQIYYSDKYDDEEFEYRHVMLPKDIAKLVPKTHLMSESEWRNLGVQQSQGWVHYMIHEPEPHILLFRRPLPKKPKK
# UniProt Q8N4Q1, sequence (Q8N4Q1 whole entry, looked up): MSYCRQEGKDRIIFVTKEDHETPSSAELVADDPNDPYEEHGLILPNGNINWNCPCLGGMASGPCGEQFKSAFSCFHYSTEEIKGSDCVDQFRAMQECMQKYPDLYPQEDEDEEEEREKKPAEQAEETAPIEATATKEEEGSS
# UniProt P51790, sequence (P51790 whole entry, looked up): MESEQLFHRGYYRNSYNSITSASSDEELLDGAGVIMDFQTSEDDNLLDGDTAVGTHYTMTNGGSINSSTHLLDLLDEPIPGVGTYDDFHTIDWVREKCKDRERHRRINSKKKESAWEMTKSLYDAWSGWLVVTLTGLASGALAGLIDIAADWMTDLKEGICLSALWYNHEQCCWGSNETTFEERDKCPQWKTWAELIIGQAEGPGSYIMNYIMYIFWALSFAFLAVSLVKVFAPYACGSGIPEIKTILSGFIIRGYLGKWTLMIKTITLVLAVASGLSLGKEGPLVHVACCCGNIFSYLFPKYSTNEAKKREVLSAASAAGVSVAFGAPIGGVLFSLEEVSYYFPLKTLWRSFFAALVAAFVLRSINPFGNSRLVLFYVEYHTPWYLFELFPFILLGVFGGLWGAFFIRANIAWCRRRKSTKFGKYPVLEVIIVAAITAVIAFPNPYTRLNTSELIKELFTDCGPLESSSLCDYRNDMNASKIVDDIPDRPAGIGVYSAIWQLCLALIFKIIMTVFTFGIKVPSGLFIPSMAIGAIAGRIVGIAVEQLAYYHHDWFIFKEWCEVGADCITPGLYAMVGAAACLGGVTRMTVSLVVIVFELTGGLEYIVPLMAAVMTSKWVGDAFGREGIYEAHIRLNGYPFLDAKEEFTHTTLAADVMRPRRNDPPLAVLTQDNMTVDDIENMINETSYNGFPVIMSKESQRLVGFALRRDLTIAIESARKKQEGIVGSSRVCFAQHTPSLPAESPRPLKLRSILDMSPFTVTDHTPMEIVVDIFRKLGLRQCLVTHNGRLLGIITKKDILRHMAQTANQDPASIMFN
# UniProt P30305, sequence (P30305 whole entry, looked up): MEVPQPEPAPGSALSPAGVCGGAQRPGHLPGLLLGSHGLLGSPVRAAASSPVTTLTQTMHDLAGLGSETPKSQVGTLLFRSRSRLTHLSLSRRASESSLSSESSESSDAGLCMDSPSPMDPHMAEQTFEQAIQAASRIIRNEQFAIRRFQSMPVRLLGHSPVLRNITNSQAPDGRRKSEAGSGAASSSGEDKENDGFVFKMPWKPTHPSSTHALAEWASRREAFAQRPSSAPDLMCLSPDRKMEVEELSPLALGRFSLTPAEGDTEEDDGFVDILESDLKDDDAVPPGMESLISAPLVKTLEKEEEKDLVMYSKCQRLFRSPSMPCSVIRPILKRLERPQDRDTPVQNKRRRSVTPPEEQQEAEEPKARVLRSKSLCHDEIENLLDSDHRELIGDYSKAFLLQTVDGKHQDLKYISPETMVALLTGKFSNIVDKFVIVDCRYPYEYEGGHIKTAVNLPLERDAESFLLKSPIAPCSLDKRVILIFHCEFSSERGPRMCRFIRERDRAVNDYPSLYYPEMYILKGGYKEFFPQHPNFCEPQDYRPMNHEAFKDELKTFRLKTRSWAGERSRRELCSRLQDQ
# UniProt Q9Y6H1, sequence (Q9Y6H1 whole entry, looked up): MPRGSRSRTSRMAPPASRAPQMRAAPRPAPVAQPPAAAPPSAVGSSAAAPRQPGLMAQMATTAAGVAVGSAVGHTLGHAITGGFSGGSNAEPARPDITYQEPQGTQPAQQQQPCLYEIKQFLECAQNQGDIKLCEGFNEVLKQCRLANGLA
# UniProt P15954, sequence (P15954 whole entry, looked up): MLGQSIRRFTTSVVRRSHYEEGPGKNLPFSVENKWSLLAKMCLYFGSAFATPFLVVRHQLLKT
# UniProt O76031, sequence (O76031 whole entry, looked up): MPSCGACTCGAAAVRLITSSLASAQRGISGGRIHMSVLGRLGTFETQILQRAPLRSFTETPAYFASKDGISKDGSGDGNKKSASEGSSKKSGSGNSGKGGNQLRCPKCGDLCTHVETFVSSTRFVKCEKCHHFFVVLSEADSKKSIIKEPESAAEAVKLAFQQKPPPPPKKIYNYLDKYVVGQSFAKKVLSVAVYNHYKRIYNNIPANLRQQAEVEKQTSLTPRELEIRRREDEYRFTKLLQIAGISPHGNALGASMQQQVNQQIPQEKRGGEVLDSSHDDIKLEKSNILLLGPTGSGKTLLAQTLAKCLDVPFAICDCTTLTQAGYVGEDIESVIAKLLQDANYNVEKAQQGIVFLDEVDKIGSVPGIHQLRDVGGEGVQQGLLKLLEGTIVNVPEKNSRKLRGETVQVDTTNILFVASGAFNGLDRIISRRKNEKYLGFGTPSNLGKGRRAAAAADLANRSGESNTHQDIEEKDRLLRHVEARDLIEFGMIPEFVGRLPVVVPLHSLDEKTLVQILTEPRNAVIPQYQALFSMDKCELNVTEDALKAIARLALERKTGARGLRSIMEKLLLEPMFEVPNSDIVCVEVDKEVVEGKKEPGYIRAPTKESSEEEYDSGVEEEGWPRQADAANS
# UniProt O60563, sequence (O60563 whole entry, looked up): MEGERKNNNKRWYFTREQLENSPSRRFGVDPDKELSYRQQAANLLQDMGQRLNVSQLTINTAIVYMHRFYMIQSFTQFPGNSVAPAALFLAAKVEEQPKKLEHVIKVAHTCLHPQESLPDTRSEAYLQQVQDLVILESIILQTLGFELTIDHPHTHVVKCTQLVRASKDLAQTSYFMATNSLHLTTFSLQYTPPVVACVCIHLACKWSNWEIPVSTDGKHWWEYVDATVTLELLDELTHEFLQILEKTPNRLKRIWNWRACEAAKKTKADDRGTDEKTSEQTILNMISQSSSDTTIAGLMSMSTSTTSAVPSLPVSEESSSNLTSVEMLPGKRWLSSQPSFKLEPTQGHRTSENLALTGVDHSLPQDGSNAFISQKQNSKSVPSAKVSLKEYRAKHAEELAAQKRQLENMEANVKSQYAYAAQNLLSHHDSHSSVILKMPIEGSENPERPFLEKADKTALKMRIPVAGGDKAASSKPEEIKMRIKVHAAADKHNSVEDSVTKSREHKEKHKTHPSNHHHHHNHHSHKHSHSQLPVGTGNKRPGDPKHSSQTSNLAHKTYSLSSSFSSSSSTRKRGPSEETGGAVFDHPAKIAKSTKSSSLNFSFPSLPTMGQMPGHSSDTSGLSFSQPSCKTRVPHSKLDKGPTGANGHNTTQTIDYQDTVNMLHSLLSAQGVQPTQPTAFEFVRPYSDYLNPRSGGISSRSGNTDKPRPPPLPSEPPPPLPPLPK
# UniProt Q00536, sequence (Q00536 whole entry, looked up): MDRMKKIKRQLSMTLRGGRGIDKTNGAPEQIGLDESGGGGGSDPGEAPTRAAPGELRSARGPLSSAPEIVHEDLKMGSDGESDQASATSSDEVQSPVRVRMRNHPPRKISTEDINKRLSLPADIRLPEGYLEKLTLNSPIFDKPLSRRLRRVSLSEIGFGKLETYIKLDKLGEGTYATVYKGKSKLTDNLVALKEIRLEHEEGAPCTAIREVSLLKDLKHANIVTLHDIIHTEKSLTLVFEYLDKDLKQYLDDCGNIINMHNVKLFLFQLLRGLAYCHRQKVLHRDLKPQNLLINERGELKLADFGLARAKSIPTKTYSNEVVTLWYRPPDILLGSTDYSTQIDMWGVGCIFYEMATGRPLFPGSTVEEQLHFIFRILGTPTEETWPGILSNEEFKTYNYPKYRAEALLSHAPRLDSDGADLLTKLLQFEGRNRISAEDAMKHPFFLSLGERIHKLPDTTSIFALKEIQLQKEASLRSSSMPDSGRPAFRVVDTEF
row,Target,log2 fold change
1,CLCN3 isoform 2 (UniProt P51790),0.037 (inactive)
2,CASP3 (UniProt P42574),0 (inactive)
3,CHCHD1 (UniProt Q96BP2),0.023 (inactive)
4,CHKA (UniProt P35790),-0.034 (inactive)
5,CCNT1 (UniProt O60563),0.176 (inactive)
6,CDK19 (UniProt Q9BWU1),0.016 (inactive)
7,CAD (UniProt P27708),0.088 (inactive)
8,CHCHD2 (UniProt Q9Y6H1),0.005 (inactive)
9,CDC25B isoform 4 (UniProt P30305),0.071 (inactive)
10,CHCHD4 isoform 2 (UniProt Q8N4Q1),0.442 (inactive)
11,COX7C (UniProt P15954),-0.017 (inactive)
12,CLPX (UniProt O76031),0.007 (inactive)
13,CKS1B (UniProt P61024),0.025 (inactive)
14,C19orf53 (UniProt Q9UNZ5),-0.051 (inactive)

# Compound: O=C(CCCCCCNC(=O)c1cnc(N(c2ccccc2)c2ccccc2Cl)nc1)NO [citarinostat]
# Assay: as above
# How it was run: as §1
row,Target,log2 fold change
1,CNN2 (UniProt Q99439),0.061 (inactive)
2,CHD4 isoform 2 (UniProt Q14839),0.063 (inactive)
3,CSNK1A1 (UniProt P48729),0.016 (inactive)
4,C4orf33 (UniProt Q8N1A6),0 (inactive)
5,CRYM-AS1 (UniProt A6NIL9),0.021 (inactive)
6,CDK16 isoform 2 (UniProt Q00536),0.061 (inactive)
7,CIT isoform 4 (UniProt O14578),-0.222 (inactive)
8,CLPTM1L (UniProt Q96KA5),0.044 (inactive)
9,CNOT2 (UniProt Q9NZN8),0.026 (inactive)
10,CD151 (UniProt P48509),-0.007 (inactive)
11,CSNK2B (UniProt P67870),0.036 (inactive)
12,COX15 (UniProt Q7KZN9),0.048 (inactive)
13,CCNB1 (UniProt P14635),0.031 (inactive)
14,CBX1 (UniProt P83916),-0.035 (inactive)
15,CNOT4 isoform 6 (UniProt O95628),0.038 (inactive)
16,C9orf64 (UniProt Q5T6V5),0.064 (inactive)
17,CLTB (UniProt P09497),-0.013 (inactive)
18,CCDC59 (UniProt Q9P031),-0.178 (inactive)

row,Target,log2 fold change
1,CALCOCO2 isoform 4 (UniProt Q13137),0.035 (inactive)
2,CPT1A (UniProt P50416),0.053 (inactive)
3,COMMD2 (UniProt Q86X83),0.011 (inactive)
4,CBR1 (UniProt P16152),0.033 (inactive)
5,CLCN3 isoform 2 (UniProt P51790),-0.002 (inactive)
6,CASP3 (UniProt P42574),-0.043 (inactive)
7,CHCHD1 (UniProt Q96BP2),0.009 (inactive)
8,CHKA (UniProt P35790),-0.055 (inactive)
9,CCNT1 (UniProt O60563),0.053 (inactive)
10,CDK19 (UniProt Q9BWU1),-0.265 (inactive)
11,CAD (UniProt P27708),0.014 (inactive)
12,CHCHD2 (UniProt Q9Y6H1),0.018 (inactive)
13,CDC25B isoform 4 (UniProt P30305),0.115 (inactive)
14,CHCHD4 isoform 2 (UniProt Q8N4Q1),-0.013 (inactive)
15,COX7C (UniProt P15954),0.079 (inactive)
16,CLPX (UniProt O76031),0.011 (inactive)
17,CKS1B (UniProt P61024),0.009 (inactive)
18,C19orf53 (UniProt Q9UNZ5),-0.105 (inactive)

# Compound: O=C(O)c1ccc2c(c1)nc(Nc1cccc(Cl)c1)c1ccncc12 [silmitasertib]
# Assay: as above
# How it was run: as §1
row,Target,log2 fold change
1,CNN2 (UniProt Q99439),0.062 (inactive)
2,CHD4 isoform 2 (UniProt Q14839),0.099 (inactive)
3,CSNK1A1 (UniProt P48729),0.048 (inactive)
4,C4orf33 (UniProt Q8N1A6),-0.126 (inactive)
5,CRYM-AS1 (UniProt A6NIL9),0.031 (inactive)
6,CDK16 isoform 2 (UniProt Q00536),0.201 (inactive)
7,CIT isoform 4 (UniProt O14578),0.049 (inactive)
8,CLPTM1L (UniProt Q96KA5),0.02 (inactive)
9,CNOT2 (UniProt Q9NZN8),0.046 (inactive)
10,CD151 (UniProt P48509),0.031 (inactive)
11,CSNK2B (UniProt P67870),0.377 (active)
12,COX15 (UniProt Q7KZN9),0.022 (inactive)
13,CCNB1 (UniProt P14635),-0.015 (inactive)
14,CBX1 (UniProt P83916),0.045 (inactive)
15,CNOT4 isoform 6 (UniProt O95628),0.023 (inactive)
16,C9orf64 (UniProt Q5T6V5),0.037 (inactive)
17,CLTB (UniProt P09497),-0.005 (inactive)
18,CCDC59 (UniProt Q9P031),0.154 (inactive)

row,Target,log2 fold change
1,CALCOCO2 isoform 4 (UniProt Q13137),0.047 (inactive)
2,CPT1A (UniProt P50416),0.037 (inactive)
3,COMMD2 (UniProt Q86X83),0.053 (inactive)
4,CBR1 (UniProt P16152),-0.011 (inactive)
5,CLCN3 isoform 2 (UniProt P51790),-0.015 (inactive)
6,CASP3 (UniProt P42574),-0.057 (inactive)
7,CHCHD1 (UniProt Q96BP2),0.031 (inactive)
8,CHKA (UniProt P35790),0.013 (inactive)
9,CCNT1 (UniProt O60563),0 (inactive)
10,CDK19 (UniProt Q9BWU1),0.327 (inactive)
11,CAD (UniProt P27708),0.003 (inactive)
12,CHCHD2 (UniProt Q9Y6H1),0.009 (inactive)
13,CDC25B isoform 4 (UniProt P30305),0.054 (inactive)
14,CHCHD4 isoform 2 (UniProt Q8N4Q1),0.038 (inactive)
15,COX7C (UniProt P15954),-0.003 (inactive)
16,CLPX (UniProt O76031),0.022 (inactive)
17,CKS1B (UniProt P61024),0.063 (inactive)
18,C19orf53 (UniProt Q9UNZ5),0.123 (inactive)
